Structures are written as SMILES. Where “and” joins values, the source holds several entries; their conditions need not be identical. Equal values may be shown once. A number with no mark means an inactive call. Records with an inconclusive call do not appear. Calls of active or inactive are those of the source. Unless noted, calls follow the shape of the dose curve; as a rule, active = well fitted curve in the direction sought with a large enough effect in the repeat runs; inconclusive = weak or mixed curves; inactive = no such curve, though single readings can be large; an effect the other way counts as inactive or inconclusive.

Assay [1] in a line: qHTS assay to identify small molecule antagonists of the estrogen related receptor (ERR) signaling pathway from Tox21 library - cell viability counter screen (AID 1224834). Also: nearly all actives have a fitted effect of over 30% in size. Also: potency is read from the fitted curve at half-maximal effect. In short, it runs like this:
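Fluorescence from CellTiter-Fluor gives the viability read-out, taken 30 min after reagent addition. Before that, ERR cells seeded 6 h earlier were incubated with compounds for 17.5 h at 37 C.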
(In general: In qHTS, concentration-response curves come from the screen itself.)

Assay [2] has as its target Luciferin 4-monooxygenase (Photinus pyralis) (UniProt P08659). The assay is described as follows: qHTS assay to identify small molecule inhibitors of firefly luciferase (AID 1224835). Also: nearly all actives have a fitted effect of over 25% in size. Also: potency is read from the fitted curve at half-maximal effect. Put shortly:
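Biochemical qHTS: compounds run as interplate titrations against purified firefly enzyme, with D-luciferin and ATP each at its KM concentration. Light output recorded by CCD imaging.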

Assay [3] in a line: qHTS assay to identify small molecule agonists of the constitutive androstane receptor (CAR) signaling pathway - cell viability counter screen (AID 1224836). Also: nearly all actives have a fitted effect of over 45% in size. Also: potency is read from the fitted curve at half-maximal effect. In short, it runs like this: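 Counter screen multiplexed with the CAR reporter readout: HepG2 cells co-transfected with hCAR and the CYP2B6-2.2kb construct receive a 15-concentration compound series and 0.75 uM PK11195 (final), then CellTiter-Fluor fluorescence is read after 23 h.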

Assay [4] is described as follows: qHTS assay to identify small molecule antagonists of the constitutive androstane receptor (CAR) signaling pathway - cell viability counter screen (AID 1224837). Also: nearly all actives have a fitted effect of over 45% in size. Also: potency is read from the fitted curve at half-maximal effect. Put shortly: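 HepG2-CYP2B6-hCAR cells, 2500/well, 4 hr pre-incubation; compound titration, 15 conc.; CITCO 50 nM final; 23 hr, 37 C/5% CO2; CellTiter-Fluor, fluorescence intensity.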
Assay [5] addresses Nuclear receptor subfamily 1 group I member 3 (Homo sapiens) (UniProt Q14994). Briefly: qHTS assay to identify small molecule antagonists of the constitutive androstane receptor (CAR) signaling pathway (AID 1224838).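 Also: HepG2 cells stably expressing hCAR with CYP2B6 luciferase reporter stimulated by CITCO; nearly all actives have a fitted effect of over 40% in size.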 Also: potency is read from the fitted curve at half-maximal effect. In short, it runs like this: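 HepG2-CYP2B6-hCAR cells; 4 h pre-incubation; cpd (15 conc) + CITCO 50 nM final; 24 h, 37 C/5% CO2; ONE-Glo, luminescence.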
The nature of assay [6]: qHTS assay to identify small molecule antagonists of the estrogen related receptor signaling pathway with the pleiotropic PPARgamma coactivator (PGC) from Tox21 10K library - cell viability counter screen (AID 1224840; active = well fitted cell-killing curve with a large enough effect in the repeat runs, not every such curve was filed as active; also: nearly all actives have a fitted effect of over 40% in size; also: potency is read from the fitted curve at half-maximal effect). In short, it runs like this: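 PGC/ERR cells, 2,000/well; 6 h pre-incubation 37 C/5% CO2; cpd in DMSO via pin tool; 17.5 h 37 C; CellTiter-Fluor, 30 min; fluorescence.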

Assay [7] in a line: qHTS assay to identify small molecule antagonists of the estrogen related receptor signaling pathway with the pleiotropic PPARgamma coactivator (PGC) from Tox21 10K library (AID 1224841; call rule not given here; also: actives are mostly falling curves and most rising ones were filed inactive; nearly all actives have a fitted effect of over 50% in size; also: potency is read from the fitted curve at half-maximal effect). Put shortly: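 PGC/ERR cell line, 2,000 cells/well; 6 h pre-incubation 37 C/5% CO2; compounds (DMSO) pinned in; 18 h, 37 C; One-Glo, 30 min RT; luminescence.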
Assay [8] can be described thus: qHTS assay to identify small molecule agonists of the estrogen related receptor signaling pathway with the pleiotropic PPARgamma coactivator (PGC) from Tox21 10K library (AID 1224842). Also: nearly all actives have a fitted effect of over 15% in size. In short, it runs like this:
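PGC/ERR reporter cell line, 2,000 cells per well, incubated 6 h at 37 C before 23 nL compound in DMSO was added. After 18 h at 37 C, One-Glo luminescence read following 30 min at room temperature.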

Assay [9] in a line: qHTS assay to identify small molecule agonists of the hypoxia (HIF-1) signaling pathway - cell viability counter screen (AID 1224844; calls by dose curve; also: nearly all actives have a fitted effect of over 50% in size; also: potency is read from the fitted curve at half-maximal effect). Put shortly: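 ME-180 HRE-bla cells, 2,000/well, 0.5% dialyzed FBS; 5 hr settle, 17 hr compound at 37C/5% CO2; CCF4-AM reporter read first, then CellTiter-Glo luminescence after 30 min RT.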
Assay [10] can be described thus: qHTS assay to identify small molecule agonists of H2AX (AID 1224845; active = well fitted activation curve with a large enough effect in the signal ratio in the repeat runs, not every such curve was filed as active; the % refers to the signal ratio; also: potency is read from the fitted curve at half-maximal effect). In short, it runs like this:
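Wild-type CHO-K1 cells, plated overnight, exposed 3hr at 37C to 15 concentrations (0.76% DMSO final). Lysed, then HTRF anti-pH2AX (S139) cryptate and anti-H2AX-d2 antibodies, 24 hr room temperature; 665/620 nm emission read.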

The nature of assay [11]: qHTS assay to identify small molecule agonists of the hypoxia (HIF-1) signaling pathway (AID 1224846; active = well fitted activation curve with a large enough effect in the signal ratio in the repeat runs, not every such curve was filed as active; the % refers to the signal ratio). In short, it runs like this:
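Cell line: CellSensor HRE-bla ME-180; 2,000 cells/well; 0.5% dialyzed FBS; 5 h preincubation; DMSO compound pin transfer; 17 h, 37C, 5% CO2; CCF4-AM added; bla FRET signal scored for activation.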

The nature of assay [12]: qHTS assay to identify small molecule agonists of H2AX - cell viability counter screen (AID 1224847; calls by dose curve; also: nearly all actives have a fitted effect of over 30% in size; also: potency is read from the fitted curve at half-maximal effect). In short, it runs like this: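 We seed wild-type CHO-K1 cells overnight, treat them for 3 hr at 37C with compounds in 15-concentration series, and quantify remaining viability by CellTiter-Glo luminescence.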
A short description of assay [13]: qHTS assay to identify small molecule antagonists of the estrogen related receptor (ERR) signaling pathway from Tox21 library (AID 1224848). Also: nearly all actives have a fitted effect of over 50% in size. Also: potency is read from the fitted curve at half-maximal effect. Put shortly:
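ERR reporter cell line (from NTP) seeded 2,000 cells/well, rested 6 h at 37 C/5% CO2, then pin-dosed with compounds in DMSO. After 18 h at 37 C, ONE-Glo added; luminescence read after 30 min at room temperature.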

Assay [14] in a line: qHTS assay to identify small molecule agonists of the estrogen related receptor (ERR) signaling pathway from Tox21 library (AID 1224849; calls by dose curve; also: nearly all actives have a fitted effect of over 15% in size). The following applies: ERR reporter cell line, ONE-Glo luciferase, 18 h. Put shortly: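 ERR cells, 6 h pre-incubation 37 C/5% CO2; cpd in DMSO pinned; 18 h 37 C; ONE-Glo added, 30 min RT; luminescence read. Agonist mode, qHTS.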
Assay [15] in a line: qHTS RealTime-Glo MT Cell Viability Assay in HepG2 cells - 24 hour (AID 1224867). Also: nearly all actives have a fitted effect of over 50% in size. Also: potency is read from the fitted curve at half-maximal effect. Put shortly:
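HepG2 suspension premixed with RealTime-Glo reagents is plated at 600 cells per well and left 5 h at 37 C/5% CO2. Compounds in DMSO then go in, and bioluminescence reflecting viable cell number is recorded over 40 h.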

Assay [16] can be described thus: qHTS RealTime-Glo MT Cell Viability Assay in HEK293 cells - 32 hour (AID 1224868). Also: nearly all actives have a fitted effect of over 50% in size. Also: potency is read from the fitted curve at half-maximal effect. In short, it runs like this:
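Reads taken at 0, 8, 16, 24, 32 and 40 h from the same wells. HEK293 cells (600/well) carried RealTime-Glo reagents from seeding, with compound added after a 5 h settle at 37 C.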

Assay [17] can be described thus: A CellTox Green Cytotoxicity Assay to monitor cytotoxicity in HEK293 cells - 0 hour (AID 1224869). Also: nearly all actives have a fitted effect of over 50% in size. Put shortly:
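Nonlytic real-time cytotoxicity: HEK293 + CellTox Green reagent plated, 5 h preincubation, pintool compound addition (23 nL in DMSO), 37 C for 40 h, fluorescence measured at successive time points.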

Assay [18] can be described thus: qHTS RealTime-Glo MT Cell Viability Assay in HepG2 cells - 40 hour (AID 1224870). Also: nearly all actives have a fitted effect of over 50% in size. Also: potency is read from the fitted curve at half-maximal effect. In short, it runs like this: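 HepG2 cells (600/well) mixed with RealTime-Glo MT reagent, settled 5 h at 37 C/5% CO2 before compound addition. Nonlytic NanoLuc luminescence from viable-cell prosubstrate reduction read repeatedly during 40 h treatment at 37 C.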
Assay [19] deals with Nuclear receptor subfamily 1 group I member 3 (Homo sapiens) (UniProt Q14994). The assay is described as follows: qHTS assay to identify small molecule agonists of the constitutive androstane receptor (CAR) signaling pathway (AID 1224839). Also: nearly all actives have a fitted effect of over 15% in size. Put shortly:
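A 15-concentration quantitative screen uses HepG2 cells co-transfected stably with human CAR and CYP2B6-2.2kb reporter. Treatment lasts 24 h with 0.75 uM PK11195 final present; ONE-Glo luminescence is the signal.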

Assay [20] has as its target Thyrotropin receptor (Homo sapiens) (UniProt P16473). The assay is described as follows: qHTS assay to identify small molecule agonists of the thyroid stimulating hormone receptor (TSHR) signaling pathway (AID 1224843; calls by dose curve; also: nearly all actives have a fitted effect of over 45% in size; also: potency is read from the fitted curve at half-maximal effect). Put shortly: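 TSHR-HEK293 cells in agonist mode, 30 min room-temperature step, then cAMP measured by competitive HTRF (cAMP-d2 with anti-cAMP cryptate) after 1 h at room temperature. Tested at 15 concentrations in triplicate.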
% is scaled to controls: 0 for no effect and ±100 for the full control effect.

Thyrotropin receptor (Homo sapiens), sequence (P16473 whole entry, looked up): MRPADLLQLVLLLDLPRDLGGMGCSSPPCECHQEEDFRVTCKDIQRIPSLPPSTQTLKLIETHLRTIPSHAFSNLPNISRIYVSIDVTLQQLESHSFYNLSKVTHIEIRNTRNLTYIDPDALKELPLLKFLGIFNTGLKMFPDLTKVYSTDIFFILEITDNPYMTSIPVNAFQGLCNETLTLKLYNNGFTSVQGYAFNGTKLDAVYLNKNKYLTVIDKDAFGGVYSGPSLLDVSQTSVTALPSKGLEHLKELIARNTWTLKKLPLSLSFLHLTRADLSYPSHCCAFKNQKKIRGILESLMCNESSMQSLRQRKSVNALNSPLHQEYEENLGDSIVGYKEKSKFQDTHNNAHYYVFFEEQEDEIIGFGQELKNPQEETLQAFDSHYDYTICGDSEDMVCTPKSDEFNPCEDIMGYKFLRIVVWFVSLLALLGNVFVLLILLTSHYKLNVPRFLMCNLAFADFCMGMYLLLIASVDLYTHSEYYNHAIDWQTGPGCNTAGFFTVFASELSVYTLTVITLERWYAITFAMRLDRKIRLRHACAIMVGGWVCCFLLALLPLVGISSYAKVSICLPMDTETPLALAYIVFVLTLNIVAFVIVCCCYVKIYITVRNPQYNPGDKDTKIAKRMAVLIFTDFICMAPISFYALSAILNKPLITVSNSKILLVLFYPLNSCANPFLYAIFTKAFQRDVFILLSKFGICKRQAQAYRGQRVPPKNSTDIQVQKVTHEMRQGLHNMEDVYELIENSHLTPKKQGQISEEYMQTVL
Nuclear receptor subfamily 1 group I member 3 (Homo sapiens), sequence (Q14994 whole entry, looked up): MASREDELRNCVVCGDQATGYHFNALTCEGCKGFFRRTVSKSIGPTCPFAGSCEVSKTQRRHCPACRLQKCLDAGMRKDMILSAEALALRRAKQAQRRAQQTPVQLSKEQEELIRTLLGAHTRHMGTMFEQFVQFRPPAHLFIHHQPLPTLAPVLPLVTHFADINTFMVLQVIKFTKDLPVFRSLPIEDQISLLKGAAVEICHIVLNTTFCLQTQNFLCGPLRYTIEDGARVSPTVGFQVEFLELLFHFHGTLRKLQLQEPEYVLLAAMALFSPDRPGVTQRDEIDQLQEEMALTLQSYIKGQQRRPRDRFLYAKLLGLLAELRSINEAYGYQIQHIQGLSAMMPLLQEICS
Luciferin 4-monooxygenase (Photinus pyralis), sequence (P08659 whole entry, looked up): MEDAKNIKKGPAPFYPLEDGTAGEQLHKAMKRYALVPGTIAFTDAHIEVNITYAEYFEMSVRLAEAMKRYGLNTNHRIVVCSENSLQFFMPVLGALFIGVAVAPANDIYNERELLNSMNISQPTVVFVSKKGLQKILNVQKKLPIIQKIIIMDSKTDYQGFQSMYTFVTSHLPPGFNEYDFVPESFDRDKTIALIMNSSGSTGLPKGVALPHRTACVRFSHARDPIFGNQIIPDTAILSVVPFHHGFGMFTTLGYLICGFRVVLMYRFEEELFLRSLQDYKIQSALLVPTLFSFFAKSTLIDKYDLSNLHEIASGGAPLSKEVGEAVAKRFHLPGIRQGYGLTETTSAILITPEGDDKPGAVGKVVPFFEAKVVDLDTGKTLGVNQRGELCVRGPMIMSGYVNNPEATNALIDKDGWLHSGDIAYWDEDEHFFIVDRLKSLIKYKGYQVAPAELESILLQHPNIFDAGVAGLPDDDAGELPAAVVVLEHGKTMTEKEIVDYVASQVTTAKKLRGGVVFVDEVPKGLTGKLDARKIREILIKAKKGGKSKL

For `CCCC(C)(COC(N)=O)COC(=O)NC(C)C` (centres undefined), the Potency entry in assay [1], in assay [2], in [3], in assay [4], in assay [5] and in [6] was “inactive” in each case. The Potency entry in [7], in assay [8], in [9], in assay [10], in assay [12] and in [13] was “inactive” each time. Further, the Potency result in assay [15], in assay [16], in assay [17] and in assay [18] was “inactive” in each case. The outcome in [11] was inactive. Moreover, the activity change, positive = activation is 0.487% in assay [14] (at 42.5 µM (top of the series)) and -2.02% in assay [14] (at 92.4 µM (top of the series)).

`c1ccc2c(c1)sc1ccccc12`: the Potency entry in [1], in assay [3], in assay [4], in assay [5], in assay [19] and in [6] was “inactive” in each case. Besides, the Potency result in [7], in [8], in assay [20], in assay [9], in [10] and in assay [12] was “inactive” each time. The Potency entry in assay [13], in [16], in assay [17] and in assay [18] was “inactive” throughout. For the same compound, in assay [2], the Potency is 31.7 µM (active). The compound was called inactive in [11]. Besides, the activity change, positive = activation in [14] (at 42.5 µM (top of the series)) was 0.495%; in assay [14] (at 92.4 µM (top of the series)), -4.7%.

Take `O=C(O)c1cc(I)cc(I)c1I`: the Potency entry in [1], in [2], in [3], in assay [4], in assay [5] and in [19] was “inactive” each time. For the same compound, the Potency result in assay [9], in [10], in [12], in assay [15], in assay [16] and in assay [17] was “inactive” throughout. In assay [18], the Potency entry was “inactive”. Also, the call in assay [11] was inactive.

On to `O=C1c2ccccc2C(=O)N1SC(Cl)(Cl)Cl`, for which the Potency in assay [1] is 24 µM (active) and 27.3 µM (active); in assay [2] it was 15.7 µM (active) and 20 µM (active); in assay [3], 26.9 µM (active) and 43.3 µM (active); in [4], 24 µM (active) and 19.3 µM (active); in [5] it was 19.1 µM (active) and 15.4 µM (active); in assay [6] it was 26.9 µM (active) and 24.3 µM (active). Besides, the Potency in [7] is 53.7 µM (active) and 61.1 µM (active); in assay [20] it was 19.1 µM (active) and 12.2 µM (active); in assay [9], 3.83 µM (active) and 7.76 µM (active); in assay [10], 9.93 µM (active) and 16 µM (active); in [12], 12.5 µM (active); in [13], 30.2 µM (active) and 30.6 µM (active). Besides, the Potency in [15] was 34.2 µM (active) and 13.8 µM (active); in assay [16], 6.82 µM (active) and 6.92 µM (active); in assay [18], 34.2 µM (active) and 15.5 µM (active). The Potency entry in [19] and in assay [8] was “inactive” each time. The activity change, positive = activation in assay [14] (at 92.4 µM (top of the series)) was -68.2% and -64.1%.

Consider `N#CC1(N=NC2(C#N)CCCCC2)CCCCC1`, for which the Potency entry in [1], in assay [2], in [3], in assay [4], in assay [5] and in assay [6] was “inactive” each time. Besides, the Potency entry in assay [7], in assay [8], in assay [9], in assay [10], in assay [12] and in assay [13] was “inactive” throughout. In addition, the Potency entry in assay [15], in assay [16], in [17] and in assay [18] was “inactive” each time. Moreover, in assay [11], the compound was classed as inactive. In assay [14] (at 92.4 µM (top of the series)), the activity change, positive = activation was -5.87%.

`CCCCC#N`: the Potency result in assay [1], in assay [2], in assay [3], in assay [4], in assay [5] and in assay [6] was “inactive” throughout. Besides, the Potency result in [20], in assay [9], in [10], in [12], in assay [15] and in assay [16] was “inactive” in each case. Also, the Potency result in assay [17] and in [18] was “inactive” throughout. Besides, the result in [11] was inactive.

Regarding `Nc1ccccc1C(=O)OCC(O)CO` (centres undefined), the Potency result in assay [1], in [2], in assay [3], in assay [4], in assay [5] and in assay [6] was “inactive” in each case. The Potency entry in assay [20], in assay [9], in assay [10], in assay [12], in assay [15] and in [16] was “inactive” in each case. The Potency entry in [17] and in assay [18] was “inactive” throughout. Moreover, the compound was classed as inactive in assay [11].

Regarding `COC1CC(=C(c2cccs2)c2cccs2)C[N+](C)(C)C1` (centres undefined), the Potency entry in assay [1], in [2], in assay [3], in assay [4], in [5] and in assay [19] was “inactive” in each case. In addition, the Potency result in assay [6], in assay [20], in [10], in assay [12], in [15] and in assay [16] was “inactive” in each case. The Potency result in assay [17] and in assay [18] was “inactive” each time. Further, the compound was classed as inactive in assay [11].

Values taken from PubChem BioAssay (Tox21).
